Reference: PubChem BioAssay AID1987 (The Scripps Research Institute Molecular Screening Center, 2009)
Several values for one entry are separate records, joined by “and”; a condition that tells them apart may be missing. Identical values can stand only once. In all, about 320,000 compounds went through this assay and about 560 (0.17%) were called active. The sample as a whole holds a higher share of actives than the screen did. Values without a mark were called inactive.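 The calls were made as follows: active = inhibition above the campaign's mean inhibition across all tested compounds plus 3 SD (cut at about 9.5% in these data); inactive = the rest.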

Biological target: Serine/threonine-protein phosphatase 5 (Homo sapiens) (UniProt P53041)
Sequence (P53041 whole entry, looked up): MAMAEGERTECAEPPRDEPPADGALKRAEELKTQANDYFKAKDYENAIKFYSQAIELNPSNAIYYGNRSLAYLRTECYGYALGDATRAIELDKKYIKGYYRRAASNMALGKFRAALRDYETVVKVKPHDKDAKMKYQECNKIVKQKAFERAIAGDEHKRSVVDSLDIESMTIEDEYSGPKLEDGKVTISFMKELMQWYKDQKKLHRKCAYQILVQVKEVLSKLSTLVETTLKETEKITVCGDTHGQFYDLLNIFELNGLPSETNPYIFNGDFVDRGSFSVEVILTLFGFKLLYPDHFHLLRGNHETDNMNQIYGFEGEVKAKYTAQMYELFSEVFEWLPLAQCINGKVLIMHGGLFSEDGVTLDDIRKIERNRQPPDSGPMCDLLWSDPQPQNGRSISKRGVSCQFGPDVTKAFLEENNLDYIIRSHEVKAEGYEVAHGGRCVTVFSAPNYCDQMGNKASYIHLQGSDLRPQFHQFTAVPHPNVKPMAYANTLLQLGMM
Assay: PP5 phosphatase inhibitors, primary screen, biochemical, fluorescence (AID 1987);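 also: 0% = DMSO only and 100% = 100 µM cantharidin control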
Details: purified PP5c, OMFP substrate fluorescence; at 6.7 µM; active compounds read high

SMILES | inhibition
Cc1ccccc1C(=O)NCC(c1ccco1)N1CCc2ccccc21 (configuration not stated) | -0.08%
COc1ccccc1NS(=O)(=O)c1ccc(C)c(C(=O)NCC(c2ccco2)N(C)C)c1 (configuration not stated) | -1.06%
COc1ccc(NC(=O)CCCC(=O)c2ccccc2)cc1 | 0.28%
CCCCN(CCCC)CCCNC(=O)CN1C(=O)COc2ccc(S(=O)(=O)N3CCC(C)CC3)cc21 | -1.56%
N#C/C=C\Oc1ccc(Cl)cc1N | -0.64%
Cc1ccc(C2=NN(C(=O)COc3ncnc4ccccc34)C(c3ccco3)C2)cc1 (configuration not stated) | -1.05%
O=C(O)c1ccc(S(=O)(=O)N2CCC(Cc3ccccc3)CC2)cc1 | -3.11%
N#Cc1ccc(CN2CCN(CC(=O)Nc3ccccc3C(=O)NC3CC3)CC2)cc1 | -0.41%
COc1ccc(NC(=O)C2C3CCC(O3)C2C(=O)O)cc1OC (configuration not stated) | 76.2% (active)
Nc1nnc(SCC(=O)NCC(=O)Nc2ccc(F)c(F)c2F)s1 | -0.64%
CCN(CC(=O)NC1CCS(=O)(=O)C1)c1nc(-c2cccnc2)nc2ccccc12 (configuration not stated) | -1.12%
Cc1ccc(-n2nc(-c3ccco3)cc2C(=O)NCc2cccnc2)cc1 | 2.97%
N#Cc1c(-c2ccccc2)c(-c2ccccc2)n[nH]c1=O | -1.11%
COc1cc(OC)cc(-c2cc3nc(C4CCN(C(=O)OC(C)(C)C)CC4)cc(=O)n3[nH]2)c1 | -0.26%
O=C1[C@H]2[C@@H](c3ccc(Cl)cc3)N3C(=O)N(c4cccc(F)c4)C(=O)[C@@]3(Cc3ccccc3)[C@H]2C(=O)N1C1CCCCC1 | 2.69%
Cc1nc(CNS(=O)(=O)c2cc([N+](=O)[O-])ccc2C)cs1 | -0.47%
O=Cc1cn(-c2ccccc2)nc1-c1ccccn1 | 0.89%
COc1cccc(OCc2nnc3n2N=C(c2ccccc2)C(CC(=O)O)S3)c1 (configuration not stated) | -0.47%
CSCc1ccc(C(=O)Nc2cc(C)cc(C)c2)cc1 | -1.23%
Nc1nnc(SCC(=O)OCc2ccc(Cl)c(Cl)c2)s1 | 1.15%
O=Cc1c(Nc2ccccc2Cl)nc2ccccn2c1=O | -0.13%
O=C(O)c1cccc2c1C(=O)N(C1CCCCC1)C2 | 1.97%

SMILES | inhibition
CCN(CC)c1nc(-c2ccccc2)cc(C(F)(F)F)c1C#N | 0.13%
CC(=O)N1CCOc2ccc(S(=O)(=O)N3CCC(C(=O)Nc4ccccc4F)CC3)cc21 | -2.25%
COc1ccc(OC)c(C(=O)c2ccc(C(=O)O)cc2)c1 | 10.3% (active)
Cc1cccc(CCNC(=O)Cn2ncc3c([nH]c4ccc(C)cc43)c2=O)c1 | -2.46%
COC(=O)c1cc(NC(=O)C2C3C=CC(C3)C2C(=O)O)cc(C(=O)OC)c1 (configuration not stated) | 1.39%
CC(C)Oc1ccc(C(CC(=O)N2CCOCC2)C(C)C)cc1 (configuration not stated) | 0.66%
C=CCN1CCN(C(=O)CCCc2ccccc2)CC1 | 2.37%
COc1ccc(OC)c(C(=O)c2ccc(Cl)cc2)c1 | 1.9%
COc1ccc(OC)c(C(=O)c2coc3ccc(OC)cc23)c1 | 3.44%
Cn1c(N)c(C(=O)COC(=O)COc2ccc(Cl)cc2)c(=O)n(C)c1=O | 1%
Cn1c(Cc2cccc3ccccc23)nnc1SCC(=O)N1CCN(c2cccc(Cl)c2)CC1 | 3.02%
CSCC[C@H](NC(=O)N1CCn2c1nc1ccccc12)C(=O)NCc1ccc2c(c1)OCO2 | -0.3%
COc1ccc(S(=O)(=O)NNC(=O)Nc2ccc(C)cc2)c(OC)c1 | 0.5%
CCOc1cnc(-c2c(-c3ccccc3Cl)noc2C)o1 | 3.98%
O=C(NN1C(=O)C2C3C=CC(O3)C2C1=O)c1ccncc1 (configuration not stated) | -0.72%
Cc1c(CCC(=O)N[C@@H](CC(C)C)C(=O)O)c(=O)oc2c(C)c3oc4c(c3cc12)CCCC4 | -1.14%
O=C(NCCCN1CCCCCC1)C1CC(=O)N(C2CCCC2)C1 (configuration not stated) | 0.05%
CCOC(=O)c1cnc(COc2ccccc2Cl)[nH]c1=O | -1.14%
COc1ccc(S(=O)(=O)N2CCN(C(=O)c3cc(C)oc3C)CC2)cc1 | 0.44%
Cc1cc(N2CCCC2=O)cc(C)c1S(N)(=O)=O | 0.58%
O=C(CSc1n[nH]c(=O)n1-c1ccccc1)Nc1ccccc1C(F)(F)F | 1.79%
Cc1cc(Cl)ccc1OCCCC(=O)NCc1ccccn1 | 1.77%

SMILES | inhibition
CC(C)(C)c1cc[n+](-c2[nH]c(=O)sc2/C=N/N=C(\[O-])c2ccccc2)cc1 | -0.11%
CN1CCN(CCCNC(=O)c2ccc(/C=C3\Oc4ccccc4N(Cc4ccc(Cl)cc4)C3=O)cc2)CC1 | 4.83%
O=[N+]([O-])c1cccc2ncccc12 | 10.4% (active)
CC1CCCCC1NC(=O)C1CCCN1S(=O)(=O)c1cccc2nsnc12 (configuration not stated) | -5.55%
COC(=O)C1(C)CC1(c1ccccc1)c1ccccc1 (configuration not stated) | 3.86%
CC(C)c1cc(CN2CCOCC2)cc(C(C)C)c1O | 1.58%
CCCCN(C(=O)c1ccc(OC(F)(F)F)cc1)c1c(N)n(CCC)c(=O)[nH]c1=O | 2.07%
O=C(CN(CC1CCCO1)C(=O)CNS(=O)(=O)c1ccc(Cl)cc1)NCc1ccccc1 (configuration not stated) | -1.95%
Cc1cccn2cc(-c3cccc(S(=O)(=O)N4CCCCC4)c3)nc12 | 0.22%
C/C(N)=C(/C#N)C(=O)COC(=O)c1cc(-c2ccc(C)cc2)nc2ccccc12 | 3.74%
Cc1ccc(N2CC(C(=O)N3CCC4(CC3)CC(=O)c3ccccc3O4)CC2=O)cc1C (configuration not stated) | -1.86%
O=C(O)c1ccc(-n2cccc2)cc1O | 1.23%
COCCNC(=O)c1ccc2c(c1)ncn2-c1ccc(C)c(Cl)c1 | -2.87%
NNC(=O)c1oc2nc(-c3ccccc3)cc(-c3ccco3)c2c1N | -0.37%
CC(C)CCn1cnc2c1c(=O)n(CC(=O)NC(N)=O)c(=O)n2Cc1ccccc1 | 1.52%
O=c1ccc2c(-c3ccccc3S(=O)(=O)O)c3ccc(O)c(O)c3oc-2c1O | 9.92% (active)
Cc1cccc(N(C)C(=O)CN2C(=O)COc3ccc(S(=O)(=O)N4CCCCCC4)cc32)c1 | 5.32%
CCn1nnc(NC(=O)c2cc(Cl)c(OC)c(Cl)c2)n1 | 0.92%
Cc1cccc(N(C(=O)c2csnn2)C(C(=O)NCc2ccccc2)c2ccncc2)c1 (configuration not stated) | 1.82%
CCOC(=O)Nc1ccc2c(c1)N(C(=O)CCN1CCN(CCO)CC1)c1ccccc1CC2 | 2.46%
CC(=O)Nc1ccccc1OC(C)C(=O)N1CCC(C)CC1 (configuration not stated) | -1.03%
CCC(C(=O)Nc1ncccn1)(C(F)(F)F)C(F)(F)F | -2.46%

SMILES | inhibition
CN(c1ccc(OCC(=O)O)cc1)S(=O)(=O)c1ccc2ccccc2c1 | 1%
COc1cc(C(=O)Nn2c(O)c(C3=c4ccccc4=NC3=O)sc2=S)ccc1O | -1.88%
COc1ccc2c(c1)C(=O)Nc1cc(Cl)ccc1N2 | -0.62%
C[C@H](NC(=O)c1[nH]cnc1C(=O)Nc1nccs1)c1ccccc1 | 1.13%
CC1(c2cccc([N+](=O)[O-])c2)CC(C)(C)N(C(=O)c2ccccc2)c2ccccc21 (configuration not stated) | 3.32%
Cn1c(CC(=O)Nc2ccc(F)cc2)nnc1SCC(=O)NC1CCCCC1 | 1.34%
COC(=O)CCCC1=CC2=CC(=O)C(C)(OC(=O)c3cccs3)C(=O)C2=CN1CC1CC1 (configuration not stated) | 5.3%
COc1ccc(NC(=O)COC(=O)CNC(=O)C2CCCCC2)cc1 | -1.03%
CN(C)c1nc(N)nc(CSc2nnnn2-c2cccc3ccccc23)n1 | 11.6% (active)
CN(C)c1nc(N)nc(CSc2ccccn2)n1 | 1.71%
CCc1c(O)nc(SCC(=O)Nc2ccccc2)n(C(C)CC)c1=O (configuration not stated) | 4.45%
COc1ccc(Cl)cc1C(=O)Nc1ccc(N(C)C(C)=O)cc1 | 0.43%
O=C(O)CCc1nc2cc(Cl)ccc2n(Cc2ccccc2)c1=O | -2.07%
CC(C)OC(=O)c1c(NC(=O)c2ccco2)sc2c1CCCC2 | 1.48%
CC1Cc2cc(/C(O)=C3\C(=O)C(=O)N(Cc4cccnc4)C3c3ccccc3F)ccc2O1 (configuration not stated) | -0.96%
CN1CC(=O)N=C1N | 2.26% and -0.51%
CCOC(=O)c1sc(N(Cc2ccccc2)C(=O)CN2C(=O)CN(C)C2=O)nc1C | -1.26%
CCOC(=O)Nc1ccc2c(c1)N(C(=O)CCCl)c1ccccc1[S@]2=O | -0.16%
C=C(C)CNc1cc(S(=O)(=O)N2CCOCC2)ccc1Oc1ccccc1 | 4.3%
COc1ccc(NC(=S)SC)cc1OC | 3.15%
CC(C)(C)N1C(=O)[C@H]2[C@@H](c3ccc(Br)cc3)N3C(=O)N(c4cccc(Cl)c4)C(=O)[C@@]3(C)[C@H]2C1=O | 5.22%
COc1ccc(/C=C2\SC(=S)N(CCC(=O)Nc3cccc(C(=O)O)c3)C2=O)cc1OC | 0.86%

SMILES | inhibition
CCN1CCN(CCNC(=O)c2ccc(/C=C3/Sc4ccccc4N(Cc4cccc(C)c4)C3=O)cc2)CC1 | 10.1% (active)
CC(C)OC(=O)c1cc(NC(=O)C2C3CCC(O3)C2C(=O)O)cc(C(=O)OC(C)C)c1 (configuration not stated) | 55.6% (active)
O=C1C(C=NCC2CCCO2)=C(O)c2ccccc21 (configuration not stated) | 2.92%
CC(C)Cn1cnc2c1c(=O)n(CC(=O)NN)c(=O)n2Cc1ccccc1 | 1.33%
O=C1C=C(c2cccc(Br)c2)C[C@@H](c2ccc(F)cc2)C1 | 2.74%
O=S1(=O)CC/C(=N\Nc2ccc(F)cc2)c2ccsc21 | 1.6%
COc1cccc(OC)c1CN(C)C(=O)c1cnccc1C(F)(F)F | 0.42%
CC(C)CN(C(=O)Cn1c(=O)cnc2ccccc21)C1CCS(=O)(=O)C1 (configuration not stated) | -1.01%
CC(NC(=O)c1cc2cc(Cl)ccc2oc1=N)c1ccccc1 (configuration not stated) | 2.37%
O=C(Nc1ccccc1)C1CC(=O)n2c(nc3ccccc32)N1 (configuration not stated) | -0.67%
O=C(N=C1SC2CS(=O)(=O)CC2N1c1cc(Cl)ccc1Cl)C1CC1 (configuration not stated) | -1.21%
Cc1ccc(CCN2CC(C(=O)O)CC2=O)cc1 (configuration not stated) | 5.13%
O=C(NCc1ccccc1)C1=C[C@@H](c2ccc(C(F)(F)F)cc2)C[C@@H](OCc2ccc(CO)cc2)O1 | 7.35%
COCCN1C=C2C(=O)C(C)(OC(=O)C3CCCC3)C(=O)C=C2C=C1c1ccsc1 (configuration not stated) | 11.1% (active)
CCN(CC)C(=O)CSc1nnc(CNc2ccc(F)cc2)n1Cc1ccco1 | 3.87%
CN(C(=O)Nc1ccc(Cl)cc1)n1cnc2ccccc2c1=O | -2.44%
COc1cc(/C=C2/SC(=S)N(Cc3ccccc3)C2=O)cc(OC)c1O | 10.8% (active)
CCN1C(=O)[C@H]2[C@@H](c3ccc(SC4CCCCC4)c(OC)c3)N[C@@](Cc3ccccc3)(C(=O)OC)[C@H]2C1=O | 2.69%
O=C(CSc1ncnc2sccc12)N1CCN(C(=O)c2cccs2)CC1 | 0.16%
